# The whole screen tested about 310,000 compounds, of which about 2,200 (0.71%) showed an effect of 50% or more. Effects have a minus sign here. Many of the other results were omitted from the sample, so strong results are more common in it than they were.
# Molecular target: human ether-à-go-go-related gene (hERG) potassium channel (human, UniProt Q12809)
# Assay: primary screen, population patch clamp on CHO cells stably expressing hERG; higher = less effect of the substance
# Sequence of human ether-à-go-go-related gene (hERG) potassium channel (Q12809 whole entry, looked up): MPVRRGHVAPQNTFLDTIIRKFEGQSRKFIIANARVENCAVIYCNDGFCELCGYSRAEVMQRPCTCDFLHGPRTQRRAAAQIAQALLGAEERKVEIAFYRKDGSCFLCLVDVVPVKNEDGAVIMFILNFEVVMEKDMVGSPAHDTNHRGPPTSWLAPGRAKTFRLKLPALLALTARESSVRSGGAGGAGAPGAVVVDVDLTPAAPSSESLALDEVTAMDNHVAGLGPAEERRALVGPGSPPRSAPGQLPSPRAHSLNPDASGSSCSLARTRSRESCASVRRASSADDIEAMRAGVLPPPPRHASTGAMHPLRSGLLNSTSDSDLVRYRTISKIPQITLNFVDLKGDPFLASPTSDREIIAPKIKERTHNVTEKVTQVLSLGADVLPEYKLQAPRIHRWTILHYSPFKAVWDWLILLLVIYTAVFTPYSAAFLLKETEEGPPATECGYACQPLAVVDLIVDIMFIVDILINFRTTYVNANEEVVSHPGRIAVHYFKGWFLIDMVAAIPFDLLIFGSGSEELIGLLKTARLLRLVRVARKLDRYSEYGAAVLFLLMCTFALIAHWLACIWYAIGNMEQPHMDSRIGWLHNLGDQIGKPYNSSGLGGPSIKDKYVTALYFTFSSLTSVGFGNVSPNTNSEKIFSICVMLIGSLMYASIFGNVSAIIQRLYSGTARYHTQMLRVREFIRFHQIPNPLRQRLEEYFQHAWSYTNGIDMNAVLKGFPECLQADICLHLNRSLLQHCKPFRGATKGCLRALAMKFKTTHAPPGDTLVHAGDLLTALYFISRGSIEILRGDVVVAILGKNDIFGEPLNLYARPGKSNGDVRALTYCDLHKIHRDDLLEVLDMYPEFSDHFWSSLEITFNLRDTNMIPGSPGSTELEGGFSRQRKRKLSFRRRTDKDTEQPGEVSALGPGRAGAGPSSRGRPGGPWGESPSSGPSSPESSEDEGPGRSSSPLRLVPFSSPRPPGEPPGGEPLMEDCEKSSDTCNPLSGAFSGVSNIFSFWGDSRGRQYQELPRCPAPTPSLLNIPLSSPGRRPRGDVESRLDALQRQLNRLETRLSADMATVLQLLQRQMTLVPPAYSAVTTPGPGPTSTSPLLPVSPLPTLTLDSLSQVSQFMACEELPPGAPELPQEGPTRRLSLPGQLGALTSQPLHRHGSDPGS
row,SMILES,"hERG current change (%, negative = inhibition) at 1uM [%]"
1,Cc1cc(N2CCC(C)CC2)nc(-n2nc(C)cc2C)n1,-9.09
2,COc1ccc(-c2noc3c2-c2nc(-c4ccccc4C)sc2CC3)cc1,15.4
3,N#Cc1cc2c(nc1SCC(=O)NCc1ccc3c(c1)OCO3)CCCCC2,1.91
4,COc1cc(NC(=O)C/C(C)=N/NC(=O)C2CCCCC2)c(OC)cc1Cl,14.8
5,C=CC[C@@H](C)CC(=O)C(CCCN=[N+]=[N-])SOOc1ccccc1 (some centres unmarked),11.2
6,CC(C)(C)Nc1nc(Cl)nc(N(C#N)CN2C(=O)c3ccccc3S2(=O)=O)n1,16.1
7,O=C(CCN1CCN(c2ccccc2)CC1)Nc1ccccc1F,14.5
8,COc1ccc(Cn2c(C)nc3ccc([N+](=O)[O-])cc3c2=O)cc1,5.96
9,CCOC(=O)C1CCN(Cc2cn[nH]c2-c2ccc(C)cc2)CC1,-23.6
10,CCOc1ccc(C(=O)Nc2ccc(S(=O)(=O)N3C[C@@H]4C[C@@H](C3)c3cccc(=O)n3C4)cc2)cc1,-1.43
11,Cc1[nH]nc(NCCO)c1[N+](=O)[O-],-3.88
12,COC(=O)C1=C(C(=O)OC)SC2(S1)C(C(=O)OC)=C(C(=O)OC)SC1=C2c2cccc(C)c2NC1(C)C,-79.1
13,COc1nc(NC2CCCCC2)nc(NC(C)(C)C)n1,4.9
14,CC(NCC(=O)Nc1ccccc1C(=O)NC1CC1)c1ccc(F)cc1F (centres unmarked),1.42
15,CCCC(=O)Nn1cnc2c(c1=O)C1(CCCCC1)Cc1ccccc1-2,7.68
16,COc1ccc(C2CC(c3ccccc3)=NN2c2ccc(S(N)(=O)=O)cc2)cc1OC (centres unmarked),7.52
17,COc1ccccc1Nc1nc(N)nc(CN2CCCCCC2)n1,-32.2
18,COc1ccc(CNC(=O)C2(CC3CC(c4ccccc4)=NO3)CCN(C(=O)CCCCCBr)CC2)cc1 (centres unmarked),-60.3
19,COc1cc(Cl)cc(/C=C/c2ccc3ccccc3n2)c1OC(C)=O,16.6
20,CCC(=O)N1CCc2cc(S(=O)(=O)NC(C(=O)NCc3ccc(C)cc3)C(C)C)ccc21 (centres unmarked),1.57

row,SMILES,"hERG current change (%, negative = inhibition) at 1uM [%]"
1,COc1ccc(C(=O)C2CCCN(C/C=C/c3ccccc3OC)C2)c(OC)c1 (centres unmarked),-78.6
2,COc1ccc(C)cc1NC(=O)CCN1CCN(c2ccccc2)CC1,3.12
3,COc1ccccc1N1CCc2c(C)nc3c(OC)cccc3c21,-23.1
4,CCCCCCCNC1=CC(=O)CC(c2ccccc2)C1 (centres unmarked),-63.2
5,COc1cccc(C(=O)OCC(=O)NC(C)CCc2ccccc2)c1O (centres unmarked),13.8
6,CCN(CC(=O)NCc1cccs1)C(=O)c1ccc(-c2ccccc2F)o1,-7.69
7,Cc1ccc(OCCOCCn2cnc3ccccc3c2=O)c([N+](=O)[O-])c1.O=C(O)C(=O)O,-6.31
8,Cc1ccc(-c2nc(CS(=O)CC(=O)N3CCC4(CC3)OCCO4)c(C)o2)cc1 (centres unmarked),-3.05
9,O=c1c2ccccc2nc2n1CC/C2=C\N1CCN(c2ccc([N+](=O)[O-])cc2)CC1,-62.1
10,Cc1ccccc1C(=O)Nc1ccnn1C1CCN(CCCc2ccccc2)CC1,-84.5
11,Cc1ccc(S(=O)(=O)Nc2ccc(C(=O)NCc3cccnc3)cc2)cc1,10.9
12,COc1ccc2c(c1)C=C(C(=O)OCc1cccnc1)CO2,10.4
13,Cc1cc(N2CCOCC2)n2cc(-c3ccccc3)nc2n1,-14.6
14,Cc1nn(CC(=O)Nc2ccc(N3CCOCC3)cc2)c(C)c1Cl,19.7
15,O=C(NC(=S)Nc1cccc2c(O)cccc12)c1cccc(Br)c1,8.92
16,CC(=O)c1ccc(N2CCCCCC2)c(F)c1,0.156
17,Cc1csc2nc(NC(=O)c3ccccc3)sc(=O)c12,8.93
18,CC(C)CC(=O)Nc1cc2nn(-c3ccccc3)nc2cc1Cl,-0.947
19,CNc1nc(CC(C)=O)ns1,6.99
20,CCCCNC(=O)C1C2C=CC3(CN(Cc4ccc(C)cc4)C(=O)C13)O2 (centres unmarked),13.1

row,SMILES,"hERG current change (%, negative = inhibition) at 1uM [%]"
1,O=C(NCCc1ccccc1)C(=O)Nc1ccc([N+](=O)[O-])cc1,11
2,Cc1ccc(-n2ncc3c2CCCC3NC(=O)c2csnn2)cc1C (centres unmarked),2.61
3,CN1CCN(NC(=S)NC2CCCCC2)CC1,3.73
4,CN(Cc1cccc2cnccc12)C(=O)CCc1nnc(CCc2ccccc2)o1,-5.46
5,CCOC(=O)c1ccc(NC(=O)COc2coc(CN3CCc4ccccc43)cc2=O)cc1,8.2
6,CN(CCc1ccccn1)Cc1ccc(Cl)cc1,-24.6
7,C/C(=N\NC(=O)COc1c(C)cccc1C)c1cccs1,8.57
8,CCN1CCN(C(=S)c2ccc(SC)cc2)CC1,-18
9,COc1ccc(CNC(=O)C2(CC3CC(c4ccccc4)=NO3)CCN(C(=O)Cc3ccc(F)cc3)CC2)cc1 (centres unmarked),12.8
10,O=C(CCNS(=O)(=O)c1ccc(Cl)cc1)N1CCN(Cc2ccccc2)CC1,-16.1
11,O=C1c2ccccc2C(=O)C1c1ccnc2ccccc12,11.7
12,O=C(CN1CCN(C(=O)c2ccco2)CC1)NCc1ccc(Cl)cc1,-35.1
13,Cc1cc(N2CCN(C/C=C/c3ccccc3)CC2)n2ncnc2n1,-52.2
14,O=C(Cc1coc2cc3c(cc12)CCC3)NCC1(N2CCCCC2)CCCCC1,-59.2
15,CN(C)CCCNCC(=O)Nc1ccc(Cl)cc1C(=O)c1ccccc1.O=C(O)C(=O)O,-21.2
16,Cc1ccc(-n2c(-c3ccc(Br)cc3)c[n+]3c2CCc2ccc4cccnc4c2-3)cc1.[Br-],-86.6
17,O=C(NCCCn1ccnc1)/C(=C\c1ccc(Br)cc1)NC(=O)c1ccccc1,-82.1
18,C#CCCOC(=O)N1C2=NC(C(=O)OC)=C(C(=O)OC)[C@@H]3N(C)c4ccc(OC)cc4[C@]23C[C@H]1C(=O)OC,-0.338
19,CCOC(=O)/C(N=Nc1sc(C(=O)OC)c(C)c1C(=O)OCC)=C(\O)CCl,14.4

# From PMC4336329 (PLoS ONE, 2015)
